In PubChem BioAssay (NCI):
The panel holds about 83,000 compounds, 20% with a hit somewhere; the sample as a whole holds those more often.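 Activity criterion: percent growth below 10, measured after cells in 96-well plates were exposed to a single compound concentration for 48 hours.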 A number with no mark means an inactive call. Active and inactive are the calls of the source.

These molecules were tested on U251 CNS (assay: NCI-60 one-dose screen, 48 h (100 = growth as untreated, 0 = no growth, -100 = all killed)). Conditions: 10 µM unless noted.
Protocol: Growth inhibition of the U251 human tumor cell line is measured as a screen for anti-cancer activity. Cells are grown in 96 well plates and exposed to the test compound for 48 hours. Compounds are tested at a single concentration, which is 10^-5 M for most compounds. The reported endpoint is percent growth (GI% or GIPRCNT), where numbers from 0 - 100% represent growth inhibition, and numbers from -100% - 0 represent cell death. For example, a value of 40 represents 60% growth inhibition. A value of 0 means no net growth occurred over the course of the experiment. A value of -40 indicates 40% of cells at the beginning of the experiment died by the end of the experiment. A value of -100 means all cells are dead at the end of the experiment.
NCI-60 Human Tumor Cell Lines Screen was performed using the standard one-dose NCI protocol, which is described in more detail at https://dtp.cancer.gov/discovery_development/nci-60/default.htm.
Compounds with GIPRCNT values below 10 were considered active. Activity score was based on GIPRCNT using the following formula: […]
Score is 0 for GIPRCNT values of 100 or above, 50 for GIPRCNT values of 0, and 100 for GIPRCNT values of -100.

SMILES | growth
O=C1CC23OC4ON=C(Br)C4C2C(O)c2ccccc2N13 (stereo not given) | 110%
O=C1NN(c2ccccc2)C(c2ccc3c(c2)OCO3)N2CCC[C@@H]12 (stereo not given in full) | 95.1%
N#Cc1ccc(C2C3=C(CCCC3=O)OC3=C2C(=O)c2ccccc2C3=O)cc1 (stereo not given) | 70%
N#CC(C#N)=C1NC(c2ccccc2)=C(c2ccccc2)C(c2ccccc2Cl)=C1C#N | 103%
Cn1c2c(c3ccc(-c4ccn[nH]4)cc3c1=O)C(=O)c1ccccc1-2 | 13.5%
OCCNc1nc(NCCO)nc(Nc2ccc(C3=NN(c4ccc(Cl)cc4)C(c4ccc(Cl)cc4)C3)cc2)n1 (stereo not given) | 43%
O=C1C(=O)c2c(nc3ccc(Br)cn23)-c2ccccc21 | -100% (active)
Fc1ccc(N/N=C/c2ccc(-n3cccn3)cc2)cc1 | 103%
COC(=O)/C=C1\SC(=Nc2ccc(F)cc2)N(CCc2c[nH]c3ccccc23)C1=O | 98.2%
CC(=O)O[C@@H]1C[C@]2(C)[C@H]3[C@H](O)C[C@@H]4C5=CC(C)(C)CC[C@]5(C)CC[C@@]4(C)[C@]3(C)CC[C@H]2C(C)(C)[C@H]1O | 97.6%
Cc1c(O)c(=O)ccn1-c1nc2ccccc2s1 | 84.1%
O=c1[nH]c2ccccc2cc1-c1nc2ccc(Cl)cc2[nH]1 | 49.5%
C(=C\c1cn(-c2ccccc2)nc1-c1ccccc1)/c1nnc(-c2c[nH]c3ccccc23)o1 | 20.9%
O=C1NN(c2ccccc2)C(c2ccc(Cl)cc2)N2CCC[C@H]12 (stereo not given in full) | 101%
COc1ccc(Cc2nc(C#N)c(N3CCN(c4ccc(F)cc4)CC3)o2)cc1 | 103%
CCOC(=O)c1c(C)nc2c(c1N)CC(=O)N2CCc1ccccc1 | 31.8%
Cc1cc(O)cc(O)c1N=NC1=NCCS1 | 105%
CC(C)NS(=O)(=O)c1cccc(-c2ccc3c4c(n(CCCN(C)C)c(=O)c3c2)-c2ccccc2C4=O)c1 | 56%
O=C1NCc2ccc3c(-c4cccc(Cl)c4)c[nH]c3c21 | 16.3%
COc1cc(C(=O)Nc2cc(O)c(C/C=C(\C)CCC=C(C)C)c(O)c2)cc2c1O[C@]1(C)CC[C@@H](O)C(C)(C)[C@H]1C2 | 6.63% (active)

SMILES | growth
CC[C@]12C=CCN3CC[C@@]4(c5ccc(OC)cc5N(C)[C@H]4[C@@](O)(C(=O)OC)[C@@H]1OC(=O)CCC(=O)O[C@H]1CC[C@H]4[C@@H]5CC[C@H]6CC(=O)CC[C@]6(C)[C@H]5CC[C@]14C)[C@@H]32 | 18.1%
COc1cc(C(=O)N2CCN(c3ccccc3OC)CC2)c(NC(=O)c2cnccn2)cc1OCc1ccccc1 | 83.2%
C=C1C(=O)O[C@H]2[C@H]1CC/C(C=Nc1c(N)cc(C(F)(F)F)cc1Br)=C\CC[C@@]1(C)O[C@@H]21 | 25.7%
COc1ccc(-c2[nH]c3ccccc3c2C=C(C#N)C#N)cc1 | 27.8%
C#Cc1ccccc1NC(=O)c1sc2nc3c(cc2c1N)CCCCCC3 | 23.4%
CCCCOc1nc2ccc(C)cc2cc1/C=C/C(=O)/C=C/c1ccc2c(c1)OCO2 | 48.4%
O=C(N/N=C/C[C@@H]1[C@@H](/C=C/[C@@H](O)COc2cccc(Cl)c2)[C@H](O)C[C@@H]1O)c1ccncc1 | 92.9%
Cc1cc2ccccc2c[n+]1CC(=O)c1ccc(-c2ccccc2)cc1 | 42.7%
CO[C@@]12C=C[C@@]34CCC(=O)N3c3ccccc3[C@@H](O1)C4C2 | 99.7%
CCCCn1c2cc(OCc3cn(-c4ccc(Cl)cc4)nn3)ccc2c2ccnc(C)c21 | 21.8%
CC[C@]12C=CCN3CC[C@@]4(c5cc(NC(=O)CCC(=O)O[C@H]6CC[C@H]7[C@@H]8CC[C@H]9CC(=O)CC[C@]9(C)[C@H]8CC[C@]67C)c(OC)cc5N(C)[C@H]4[C@@](O)(C(=O)OC)[C@@H]1OC(C)=O)[C@@H]32 | 64.3%
C#CCN(CCCOc1ccc(Cl)cc1Cl)CCCSC(=O)CCCCCN1/C(=C\C=C2/CCCC(/C=C/C3=[N+](CCCCCC(=O)[O-])c4ccccc4C3(C)C)=C2Cl)C(C)(C)c2ccccc21 | -63.8% (active)
C#C[C@@]1(O)[C@@H](CO)O[C@@H](n2cnc3c(-c4ccccc4)ncnc32)[C@@H]1O | 104%
O=C(O)c1ccc(-n2cc(/C=N/Nc3ccc(Cl)cc3Cl)c(-c3ccccc3)n2)cc1 | 90.5%
NC(=O)c1ccc(C2C3=C(CCCC3=O)OC3=C2C(=O)c2ccccc2C3=O)cc1 (stereo not given) | 0.896% (active)
COc1cc(NCC(=O)Nc2cc(Nc3cccc(C(F)(F)F)c3)ncn2)c(Cl)c(OC)c1Cl | 92.5%
O=C1c2ccccc2C(=O)c2c1oc1c2c(=O)[nH]c2ccccc21 | 79%
O=C(C[n+]1cccc2cc(Cl)ccc21)c1ccc2c(c1)CCCC2 | -28.9% (active)
C#CCN1C(=O)c2ccccc2N(CC#C)C12CCN(Cc1cn(CC(=O)Nc3ccccc3C(N)=O)nn1)CC2 | 97.2%
CCn1cc(C(=O)O)c(=O)c2cc(F)c(N3CCN(CC(=O)Nc4ccc(/C(C)=N/OC)cc4)CC3)cc21 | 94.3%
